# In PubChem BioAssay AID819 (Columbia University Molecular Screening Center, 2007):
# The whole screen tested about 94,000 compounds, of which about 280 (0.3%) were called active.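 The calls were made as follows: active = activation above 40%, about the mean plus 3 SD, also judged a hit on visual image review; inconclusive = activation above 40% but not a hit on visual review; inactive = activation not above 40% and no visual hit.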 Only a selection was taken, and actives are over-represented in it overall.
# Experiment: enhancers of NFkB p65 translocation in HUVEC – imaging, IL-1B stimulus, high-content imaging, primary screen (AID 819);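 also: percent activation is computed from the nuclear over cytoplasmic p65 intensity ratio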
# Details: HUVEC IL-1B NFkB p65 nuclear translocation imaging; at 2 µM; hits give high values
row,SMILES,activation
1,CN(C)c1ccc(NC(=S)N(CCc2ccccc2)C2CC(=O)N(c3c(Cl)cccc3Cl)C2=O)cc1 (stereo not given),-17.7% (inactive)
2,CC(=O)NC1=NN(C(C)=O)C(C)(c2ccc(Cl)s2)S1 (stereo not given),-0.11% (inactive)
3,O=S(=O)(c1ccc(F)cc1)n1ccc(-c2cnc(-c3ccccc3)s2)n1,5.1% (inactive)
4,CS(=O)(=O)N(CC(=O)Nc1ccc(F)cc1F)c1cccc([N+](=O)[O-])c1,2.79% (inactive)
5,O=C(Nc1ccccc1[N+](=O)[O-])C1C(c2ccccc2)=C1c1ccccc1,-5.91% (inactive)
6,O=C(CCc1ccc(S(=O)(=O)NC2CCCCC2)cc1)NCc1ccccc1,1.98% (inactive)
7,CCCCNC(=O)CCn1c(=S)[nH]c2cc3c(cc2c1=O)OCO3,-3.47% (inactive)
8,C/C(=N\NC(=O)c1ccc(C)cc1)C1C(=O)c2ccccc2C1=O,-6.49% (inactive)
9,O=C(CN1CCSCC1)N/N=C/c1ccc(F)cc1F,6.22% (inactive)
10,O=C(Nc1cccc(Cl)c1)Nc1nnc(-c2ccccc2)o1,-2.48% (inactive)
11,CN(C)/C=C/C(=O)c1ccccc1F,-2.94% (inactive)
12,O=[N+]([O-])c1ccccc1OCCCCN1CCCCC1,-1.68% (inactive)
13,Cc1nn(C)cc1/C=C1\CCC/C(=C\c2cn(C)nc2C)C1=O,-13.1% (inactive)
14,COc1ccc(NC(=O)CSc2nc(N)c(-c3ccccc3)c(=O)[nH]2)cc1,8.34% (inactive)
15,O=C(Nc1ccc(Cl)cc1)OCc1cc(-c2ccccc2)on1,15.4% (inactive)
16,C=CCn1c(Cn2nnc3ccccc32)nnc1SCC(=O)N/N=C/c1cc(Br)cc(OC)c1O,-7.49% (inactive)
17,NS(=O)(=O)c1ccc(Nc2nc(-c3ccccc3)cs2)cc1,-18.6% (inactive)
18,c1ccc(-n2ncc3c(N4CCCC4)ncnc32)cc1,12.2% (inactive)
19,CCOc1ccc(-c2c(C)n([O-])c3c([n+]2=O)CCCC3)cc1,0.86% (inactive)
20,CC(Oc1ccc(-c2ccccc2)c(F)c1)c1ccn(S(=O)(=O)c2cccc3ccccc23)n1 (stereo not given),-9.3% (inactive)

row,SMILES,activation
1,CCOC(=O)CC(=O)CSc1nc(-c2ccccc2)cc(-c2ccc(Cl)cc2)c1C#N,5.19% (inactive)
2,COc1ccccc1NC(=O)c1ccc2nc(N3C(=O)CCC3=O)sc2c1,11.6% (inactive)
3,CC1CCc2c(c3ccccc3[nH]c2=O)O1 (stereo not given),-2.19% (inactive)
4,COc1ccc(CCN2C(=O)C3CC=C(C)CC3C2=O)cc1OC (stereo not given),4.82% (inactive)
5,COC(=O)CNC(c1ccccc1Cl)c1cc(Br)ccc1NC(=O)CCN1CCOCC1 (stereo not given),0.94% (inactive)
6,CCOC(=O)c1c(NC(=O)CSc2nnc(CNc3ccc(C)cc3C)o2)sc(C)c1C,13.4% (inactive)
7,CC(C)(C)c1ccc(C(=O)NNC(=O)Cc2ccccc2)cc1,41.9% (active)
8,COC(=O)c1ccc(OCC(=O)NC(C)(C)C)cc1,-5.58% (inactive)
9,ONC(=Nc1ccc(Cl)cc1)c1ccccc1Cl,16.3% (inactive)
10,CCCCCCCC(=O)NC(Nc1ccccc1OC)C(Cl)(Cl)Cl (stereo not given),-6.09% (inactive)
11,CCOn1c(SC(C)C)nc2ccccc2c1=O,-7.95% (inactive)
12,COc1ccccc1CSc1nc2ccccc2[nH]1,0.73% (inactive)
13,O=C(c1ccc(Cl)cc1)c1cnc(Nc2ccccc2)s1,-1.4% (inactive)
14,Cc1ccccc1/[N+]([O-])=C/c1ccncc1,15.8% (inactive)
15,CN(C)/C(CN1CCCCC1)=C1\N=C(c2ccccc2)OC1=O,13.1% (inactive)
16,CCC(=O)Nc1ccc2nc(C)n(Cc3ccccc3Cl)c(=O)c2c1,-5.54% (inactive)
17,c1ccc(-c2csc(N3CCc4ccccc4C3)n2)cc1,-1.32% (inactive)
18,CN1CC(c2ccccc2)C2(COc3ccccc3C2=O)C12C(=O)Nc1ccccc12 (stereo not given),0.22% (inactive)
19,COc1ccc(-c2[nH]nc(-c3ccccc3)c2-c2nc3ccccc3[nH]2)cc1,-1.89% (inactive)
20,Cc1sc(NC(=S)NC(=O)c2cccs2)nc1-c1ccc(CC(C)C)cc1,17.4% (inactive)

row,SMILES,activation
1,CC1=NC2(CCCc3c2no[n+]3[O-])N(O)C1(C)C (stereo not given),168% (active)
2,Cc1cc(-c2ccccc2)n2nc(C)c(-c3ccccc3)c2n1,-2.27% (inactive)
3,COC(=O)c1cc(OC)c(OC)cc1NC(=O)CSc1ccc(C)cc1,-0.33% (inactive)
4,CCOc1ccccc1C(=O)NCc1ccco1,8.02% (inactive)
5,CCN1CCC(=NNC(=O)c2ccc(C)c([N+](=O)[O-])c2)CC1,9.79% (inactive)
6,CCCN1Cc2cccc(C(=O)Nc3ccc(S(=O)(=O)N4CCCCCC4)cc3)c2C1=O,7.44% (inactive)
7,CCOc1ccccc1/C=c1\sc2nc(-c3ccco3)nn2c1=O,53.9% (active)
8,COc1ccc(C(=O)Nc2nc(-c3ccc(OC)cc3)c(-c3ccc([N+](=O)[O-])cc3)s2)cc1,1.5% (inactive)
9,Cc1cccc(-c2nc3c(c(SCC(=O)N4CCOCC4)n2)CCCC3)c1,16.6% (inactive)
10,O=C(Cn1c(-c2cscn2)nc2ccccc21)Nc1ccc(Cl)cc1,3.1% (inactive)
11,COC(=O)c1cccc(-n2[nH]nnc2=S)c1,-3.54% (inactive)
12,Cc1ccc(NC(=O)C(C)c2cccc(C(=O)c3ccccc3)c2)cc1 (stereo not given),-0.9% (inactive)
13,CCOC(=O)C1=C(c2ccccc2)N=C2SCC(=O)N2C1c1ccc(O)c(OC)c1 (stereo not given),22.6% (inactive)
14,O=[N+]([O-])c1ccc(Oc2ccc(F)cc2Br)c2ccncc12,-1.85% (inactive)
15,CCCOn1c(-n2nc(C)cc2C)nc2ccccc2c1=O,121% (active)
16,COc1ccc(C(=O)n2nc(-c3ccc(Cl)cc3)nc2N)cc1OC,41.4% (active)
17,COc1ccc(CCN(C(=O)COc2ccccc2)c2nc(-c3ccccc3)cs2)cc1OC,4.5% (inactive)
18,CCn1c(SCc2ccc(C)cc2)nnc1-c1nn(-c2ccccc2)ccc1=O,0.15% (inactive)
19,O=C(c1ccc2c(c1)OCO2)N1CCOCC1,-1.72% (inactive)
20,COc1ccc(OCC(=O)NNC(=O)c2ccc(-c3ccccc3)cc2)cc1,21.4% (inactive)
